For 40 sequences, binding signal results are on record in paper PMC9838217, “Structure of SALL4 zinc finger domain reveals link between AT-rich DNA binding and Okihiro syndrome”.

Changes are numbered by the printed parent chain.

The target of the first assay is T1, SALL4 ZFC4 R900W (HT-SELEX) (Mus musculus, UniProt Q8BX22 870-940, R900W).
T1 sequence: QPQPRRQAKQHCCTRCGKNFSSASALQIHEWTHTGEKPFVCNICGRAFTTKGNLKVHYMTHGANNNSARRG
Nature of the assay: HT-SELEX; high values mean tight binding. Conditions: protein: recombinant; vector His6-GST; dsDNA, one strand shown. In a few lines:
(§1)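 DNA from a random library (1.5 µg in the first cycle, 200 ng afterwards) was incubated with purified recombinant mouse SALL4 zinc finger cluster 4, residues 870–940 (1 µg), for 10 min at room temperature in 100 µl buffer: 10 mM Tris–HCl pH 7.5, 50 mM NaCl, poly(dI-dC), DTT. Bound complexes were pulled down on Ni2+ beads, washed and PCR-amplified, and the selection was repeated for up to 6 cycles in triplicate. MiSeq reads were scanned for 6-mers, and binding signal is each canonical k-mer's read fraction as fold change over the initial random library.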
For GGTATA, the binding signal was determined as 1.34 ± 0.0665 fold-change vs cycle 0.
With CGCCAC, the binding signal worked out at 0.103 ± 0.0044 fold-change vs cycle 0.
Take CGGAGC: the binding signal stood at 0.166 ± 0.00611 fold-change vs cycle 0.
GCCCCC: the binding signal was 0.107 ± 0.0111 fold-change vs cycle 0.
Take CCGGGC: the binding signal stood at 0.0594 ± 0.00905 fold-change vs cycle 0.
As for CGGGCA, the binding signal worked out at 0.116 ± 0.00794 fold-change vs cycle 0.
On to CGAGCG, for which the binding signal was 0.115 ± 0.0072 fold-change vs cycle 0.
As to CGCGCC, the binding signal turned out to be 0.0255 ± 0.00279 fold-change vs cycle 0.
On the same count and under the same terms, in the case of CCCCGG it was 0.118 ± 0.0064 fold-change vs cycle 0; in that of GGCTGA, 0.349 ± 0.0304 fold-change vs cycle 0; in that of CCGTCG, 0.147 ± 0.00952 fold-change vs cycle 0.
For CAGGCG, the binding signal amounted to 0.129 ± 0.00318 fold-change vs cycle 0.
Turning to AGAGCG, the binding signal stood at 0.324 ± 0.0123 fold-change vs cycle 0.
In the case of GGGCCC, the binding signal was 0.0676 ± 0.00899 fold-change vs cycle 0.
As to CCTGCC, the binding signal turned out to be 0.172 ± 0.00852 fold-change vs cycle 0.
Consider AGCACG, for which the binding signal was 0.337 ± 0.0173 fold-change vs cycle 0.
Still for that read-out and setting: to AGCGAC belongs 0.253 ± 0.0224 fold-change vs cycle 0; to CCGCAA, 0.234 ± 0.0164 fold-change vs cycle 0.
On to CGGCCG, for which the binding signal stood at 0.0289 ± 0.00511 fold-change vs cycle 0.
Turning to ACACGC, the binding signal was 0.297 ± 0.0275 fold-change vs cycle 0.
For ATGCGC, the binding signal came out at 0.153 ± 0.00714 fold-change vs cycle 0.
Consider CCGAGG, for which the binding signal was 0.251 ± 0.0139 fold-change vs cycle 0.
As for GCCGGA, the binding signal was determined as 0.106 ± 0.00682 fold-change vs cycle 0.
CCCGGA: the binding signal was 0.231 ± 0.0171 fold-change vs cycle 0.
As for CGTCGC, the binding signal came to 0.097 ± 0.00631 fold-change vs cycle 0.
As for GGCCTA, the binding signal turned out to be 0.299 ± 0.00892 fold-change vs cycle 0.
On to AGCGGC, for which the binding signal is 0.0644 ± 0.00817 fold-change vs cycle 0.
Take GCGACA: the binding signal was 0.186 ± 0.0276 fold-change vs cycle 0.
GCAGCC: the binding signal came to 0.112 ± 0.0161 fold-change vs cycle 0.
With CCGACG, the binding signal came to 0.143 ± 0.00739 fold-change vs cycle 0.
In the case of ATGATG, the binding signal was 1.51 ± 0.0621 fold-change vs cycle 0.
On the same count and under the same terms, in the case of GCGCGC it was 0.0165 ± 0.00409 fold-change vs cycle 0; in that of CCGCAC, 0.118 ± 0.0077 fold-change vs cycle 0; in that of CTGCGC, 0.08 ± 0.0196 fold-change vs cycle 0.
Turning to ACTATG, the binding signal amounted to 1.37 ± 0.0399 fold-change vs cycle 0.
With GCACCA, the binding signal stood at 0.324 ± 0.0178 fold-change vs cycle 0.
The same measure, in the same setting: to GGCCCA belongs 0.126 ± 0.00969 fold-change vs cycle 0; to CGGGAG, 0.27 ± 0.0161 fold-change vs cycle 0; to CGGGGA, 0.231 ± 0.0209 fold-change vs cycle 0.
Consider CGCACC, for which the binding signal was determined as 0.132 ± 0.00899 fold-change vs cycle 0.

The target of another assay is T2, SALL4 ZFC4 G921D (HT-SELEX) (Mus musculus, UniProt Q8BX22 870-940, G921D).
T2 sequence: T1 sequence with W31R, G52D
Nature of the assay: HT-SELEX; high values mean tight binding. To be noted: protein: recombinant; vector His6-GST; dsDNA, one strand shown. The method in brief:
as §1
As to GGTATA, the binding signal was determined as 1.3 ± 0.0853 fold-change vs cycle 0.
On to CGCCAC, for which the binding signal was 0.216 ± 0.0502 fold-change vs cycle 0.
As for CGGAGC, the binding signal is 0.286 ± 0.0677 fold-change vs cycle 0.
On the same count and under the same terms, to GCCCCC belongs 0.213 ± 0.0572 fold-change vs cycle 0; to CCGGGC, 0.152 ± 0.0608 fold-change vs cycle 0.
Consider CGGGCA, for which the binding signal worked out at 0.223 ± 0.0617 fold-change vs cycle 0.
CGAGCG: the binding signal worked out at 0.24 ± 0.0639 fold-change vs cycle 0.
With CGCGCC, the binding signal is 0.0934 ± 0.0574 fold-change vs cycle 0.
On to CCCCGG, for which the binding signal is 0.224 ± 0.0627 fold-change vs cycle 0.
As to GGCTGA, the binding signal was 0.483 ± 0.072 fold-change vs cycle 0.
In the case of CCGTCG, the binding signal came to 0.245 ± 0.0616 fold-change vs cycle 0.
Regarding CAGGCG, the binding signal stood at 0.24 ± 0.0647 fold-change vs cycle 0.
For AGAGCG, the binding signal was found to be 0.489 ± 0.067 fold-change vs cycle 0.
Regarding GGGCCC, the binding signal stood at 0.178 ± 0.0632 fold-change vs cycle 0.
With CCTGCC, the binding signal was determined as 0.294 ± 0.0738 fold-change vs cycle 0.
As for AGCACG, the binding signal came to 0.468 ± 0.0696 fold-change vs cycle 0.
As for AGCGAC, the binding signal is 0.41 ± 0.0789 fold-change vs cycle 0.
Consider CCGCAA, for which the binding signal was 0.347 ± 0.0535 fold-change vs cycle 0.
As for CGGCCG, the binding signal turned out to be 0.105 ± 0.0554 fold-change vs cycle 0.
ACACGC: the binding signal came to 0.43 ± 0.0602 fold-change vs cycle 0.
On to ATGCGC, for which the binding signal was 0.28 ± 0.0818 fold-change vs cycle 0.
For the sequence CCGAGG, the binding signal was 0.375 ± 0.0741 fold-change vs cycle 0.
Regarding GCCGGA, the binding signal amounted to 0.224 ± 0.0644 fold-change vs cycle 0.
In the case of CCCGGA, the binding signal stood at 0.334 ± 0.0568 fold-change vs cycle 0.
Regarding CGTCGC, the binding signal amounted to 0.194 ± 0.077 fold-change vs cycle 0.
As to GGCCTA, the binding signal came to 0.443 ± 0.0788 fold-change vs cycle 0.
For AGCGGC, the binding signal turned out to be 0.177 ± 0.0591 fold-change vs cycle 0.
On the same count and under the same terms, in the case of GCGACA it was 0.338 ± 0.0565 fold-change vs cycle 0.
For the sequence GCAGCC, the binding signal came out at 0.221 ± 0.0775 fold-change vs cycle 0.
With CCGACG, the binding signal is 0.255 ± 0.0634 fold-change vs cycle 0.
On the same count and under the same terms, to ATGATG belongs 1.43 ± 0.0931 fold-change vs cycle 0; to GCGCGC, 0.0747 ± 0.0529 fold-change vs cycle 0; to CCGCAC, 0.22 ± 0.0597 fold-change vs cycle 0.
As to CTGCGC, the binding signal was 0.173 ± 0.0775 fold-change vs cycle 0.
Same read-out and setting: to ACTATG belongs 1.34 ± 0.0843 fold-change vs cycle 0.
On to GCACCA, for which the binding signal stood at 0.451 ± 0.0674 fold-change vs cycle 0.
Turning to GGCCCA, the binding signal is 0.245 ± 0.0696 fold-change vs cycle 0.
Still for that read-out and setting: to CGGGAG belongs 0.381 ± 0.0867 fold-change vs cycle 0.
Still for that read-out and setting: to CGGGGA belongs 0.347 ± 0.093 fold-change vs cycle 0; to CGCACC, 0.24 ± 0.0749 fold-change vs cycle 0.
